Test [1] can be described thus: ACEA_ER_80hr: ACEA Biosciences xCELLigence Real-Time Cell Analysis on Estrogen Receptor Agonism for Proliferation (AID 2282667; active = hit-call score of the fitted dose curve at least 0.9, where 1 is the maximum). The following applies: T47D proliferation, impedance (xCELLigence), 80 h. An outline of the steps:
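T-47D cells monitored by electrical impedance (xCELLigence) with compound present throughout; 80 h timepoint, positive-direction fitting versus DMSO. Eight-point 1:4 dilutions from 100 uM final, duplicate plates.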

Test [2] is described as follows: ATG_CRE_CIS: Attagene CIS-FACTORIAL HepG2 Assay for human cAMP Responsive Element (CRE) binding protein 3 (AID 2282926). The following applies: HepG2 CRE cis-reporter, Attagene multiplexed mRNA; actives raise or lower the signal. The method in brief: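 Induced reporter mRNA from a CRE cis element, measured in HepG2 among many multiplexed units at 24 h. Detection used RT-PCR plus capillary electrophoresis of fluorescent fragments; DMSO served as negative control.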

Test [3] deals with CCAAT/enhancer-binding protein beta (Homo sapiens) (UniProt P17676). The test is described as follows: ATG_C_EBP_CIS: Attagene CIS-FACTORIAL HepG2 Assay for human CCAAT/Enhancer Binding Protein (C/EBP) beta (AID 2282927). As to conditions: HepG2 Attagene cis-factorial transcription factor reporter; actives raise or lower the signal. The method in brief:
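Following a 24 h incubation with test chemical, transfected HepG2 cells yielded RNA whose reporter transcripts were quantified by RT-PCR and fluorescent capillary electrophoresis, with DMSO serving as baseline for bidirectional fitting.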

Test [4] in a line: ATG_CMV_CIS: Attagene CIS-FACTORIAL HepG2 Assay for human CMV (Internal Marker) (AID 2282928).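 Note: endpoint acts as a background internal control marker rather than a target.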 The following applies: HepG2 CMV promoter reporter, transcription factor profiling; actives raise or lower the signal. An outline of the steps: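 24 h chemical treatment, HepG2 with transient multi-reporter transfection; RNA → oligo(dT) RT → PCR → 6-FAM extension → HpaI digest → CE fluorescence. Bidirectional fit, DMSO negative control.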

Test [5] has as its target Aryl hydrocarbon receptor (Homo sapiens) (UniProt P35869). Briefly: ATG_Ahr_CIS: Attagene CIS-FACTORIAL HepG2 Assay for human Aryl Hydrocarbon Receptor (Ahr) (AID 2282930). The following applies: HepG2 AhR cis-factorial reporter transcription; actives raise or lower the signal. An outline of the steps:
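Values derive from bidirectional fitting against DMSO negative control. Underlying signal: cis-element reporter mRNA in transiently transfected HepG2, harvested 24 h post-dose and measured by RT-PCR plus capillary electrophoresis.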

A short description of test [6]: ATG_AP_1_CIS: Attagene CIS-FACTORIAL HepG2 Assay for human Activator Protein 1 (AP-1) (AID 2282931). As to conditions: HepG2 Attagene cis-factorial AP-1 reporter mRNA; actives raise or lower the signal. An outline of the steps:
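Readout is reporter transcript level from endogenous transcription factor activity, quantified by RT-PCR with fluorescent primer extension and capillary electrophoresis. Transiently transfected HepG2 cells, 24 h exposure. Curves fitted both directions versus DMSO.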

The nature of test [7]: ATG_AP_2_CIS: Attagene CIS-FACTORIAL HepG2 Assay for human Activator Protein 2 (AP-2) (AID 2282932). As to conditions: HepG2 AP-2 cis-reporter, Attagene transcription factor profiling; actives raise or lower the signal. The method in brief:
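Assay in transfected HepG2 with promoter-regulated reporters, 24 h incubation after dosing. Signal is reporter mRNA fluorescence (RT-PCR, capillary electrophoresis), analysed for both increases and decreases relative to DMSO controls.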

The nature of test [8]: ATG_BRE_CIS: Attagene CIS-FACTORIAL HepG2 Assay for human Bone Morphogenetic Protein (BMP) Response Element (BRE) (AID 2282933). As to conditions: HepG2 BMP response element reporter, Attagene transcription factor profiling; actives raise or lower the signal. An outline of the steps:
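Read-out: reporter mRNA induction quantified by RT-PCR and capillary electrophoresis after 24 h chemical exposure of transfected HepG2 cells. Endogenous factor activity on the BMP response element; gain or loss fitted against DMSO baseline.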

The target in test [9] is Retinoic acid receptor alpha (Homo sapiens) (UniProt P10276). Briefly: ATG_DR5_RAR_CIS: Attagene CIS-FACTORIAL HepG2 Assay for human Retinoic Acid Receptor Alpha (RARE), DR5 submotif (AID 2282934). As to conditions: HepG2 Attagene cis-factorial RARE DR5 reporter, mRNA; actives raise or lower the signal. An outline of the steps: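 Endpoint fitted in both directions relative to DMSO as negative control. It reflects DR5 cis-element reporter mRNA induction in transiently transfected HepG2 cells, measured 24 h after dosing through RT-PCR and fluorescent capillary electrophoresis.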

For test [10], the target named is Transcription factor E2F1 (Homo sapiens) (UniProt Q01094). The test is described as follows: ATG_E2F_CIS: Attagene CIS-FACTORIAL HepG2 Assay for human E2F Transcription Factor 1 (AID 2282935). As to conditions: HepG2 Attagene cis-reporter, E2F reporter RNA transcripts; actives raise or lower the signal. An outline of the steps:
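In this cis-factorial format, endogenous factor activity drives transfected reporters in HepG2; transcripts collected at 24 h are quantified by fluorescence after RT-PCR and capillary separation.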

Test [11] is described as follows: ATG_E_Box_CIS: Attagene CIS-FACTORIAL HepG2 Assay for human Enhancer Box (E-box) (AID 2282936). As to conditions: HepG2 E-box cis-reporter transcription, actives raise or lower the signal. An outline of the steps:
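Measured 24 h post-dosing in HepG2 cells transfected with multiple cis-regulated reporter units, signal being reporter mRNA induction detected by fluorescent RT-PCR with capillary electrophoresis; gain or loss fitted against DMSO.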

Test [12] is described as follows: ATG_M_61_CIS: Attagene CIS-FACTORIAL HepG2 Assay for M61 Transcription Factor (Internal Marker) (AID 2282937). As to conditions: HepG2 Attagene CIS-FACTORIAL M61 internal marker reporter; actives raise or lower the signal. The method in brief:
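Readout is reporter mRNA by RT-PCR, fluorescent primer extension and capillary electrophoresis, with gain or loss fitted relative to DMSO. Transfected HepG2 cells carrying endogenous-TF-driven cis reporters were exposed to chemicals for 24 hours.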

A short description of test [13]: ATG_EGR_CIS: Attagene CIS-FACTORIAL HepG2 Assay for human Early Growth Response 1 (EGR1) (AID 2282938). As to conditions: HepG2 Attagene CIS-FACTORIAL EGR reporter mRNA; actives raise or lower the signal. The method in brief:
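After 24 h compound exposure, RNA from reporter-transfected HepG2 cells was reverse-transcribed, PCR-amplified, fluorescently labelled and resolved by capillary electrophoresis. EGR1 reporter transcript changes, up or down, were fitted against DMSO, reflecting endogenous transcription-factor activity.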

Test [14] in a line: ATG_M_19_CIS: Attagene CIS-FACTORIAL HepG2 Assay for M19 Transcription Factor (Internal Marker) (AID 2282939). As to conditions: HepG2 Attagene CIS-FACTORIAL M19 internal marker reporter; actives raise or lower the signal. An outline of the steps:
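Readout: fluorescent reporter-transcript fragments by capillary electrophoresis after RT-PCR. Human HepG2 liver cells carried transfected MRTU constructs reporting endogenous transcription-factor activity; exposure 24 h. Gain or loss of signal fitted relative to DMSO.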

A short description of test [15]: ATG_ERE_CIS: Attagene CIS-FACTORIAL HepG2 Assay for Estrogen Response Element (ERE) (AID 2282940). As to conditions: HepG2 ERE cis-reporter, Attagene RNA transcript; actives raise or lower the signal. The method in brief:
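Readout: reporter mRNA induction by RT-PCR, FAM-labelled primer extension, HpaI digestion and capillary electrophoresis, 24 h after dosing transfected HepG2 cells. Endogenous transcription factors act on cis-element-regulated reporters. Gain or loss fitted against DMSO.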

The nature of test [16]: ATG_Ets_CIS: Attagene CIS-FACTORIAL HepG2 Assay for human Erythroblast Transformation Specific (ETS) (AID 2282941). The following applies: HepG2 ETS cis-reporter transcription, actives raise or lower the signal. An outline of the steps: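 Cis-regulated reporter mRNA induction in HepG2 (transient transfection), 24 h exposure, RT-PCR plus capillary electrophoresis detection; DMSO serves as negative control and baseline.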

Test [17] addresses Hepatocyte nuclear factor 3-beta (Homo sapiens) (UniProt Q9Y261). The test is described as follows: ATG_FoxA2_CIS: Attagene CIS-FACTORIAL HepG2 Assay for human Forkhead box A2 (FOXA2) (AID 2282942). As to conditions: HepG2 cis-reporter transcription factor activity, 24 h; actives raise or lower the signal. The method in brief: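 Endogenous transcription factor activity is captured via cis-element-driven reporter transcripts in transfected HepG2. Total RNA taken at 24 h post-dosing; labelled RT-PCR products resolved by capillary electrophoresis. Gain or loss fitted versus DMSO.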

Test [18] in a line: ATG_FoxO_CIS: Attagene CIS-FACTORIAL HepG2 Assay for human Forkhead box O (FoxO) (AID 2282943). As to conditions: HepG2 Attagene cis-reporter, FoxO element, mRNA; actives raise or lower the signal. An outline of the steps:
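Values reflect reporter mRNA induction or loss in HepG2 cells 24 h post-dosing, fitted bidirectionally with DMSO as negative control and baseline. Detection used RT-PCR and fluorescence capillary electrophoresis.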

Test [19] in a line: ATG_GATA_CIS: Attagene CIS-FACTORIAL HepG2 Assay for human GATA Binding Protein (AID 2282944). As to conditions: HepG2 GATA cis-element reporter, Attagene multiplex mRNA; actives raise or lower the signal. An outline of the steps:
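Read-out: fluorescent reporter mRNA fragments resolved by capillary electrophoresis after RT-PCR. Human liver HepG2 cells carried transiently transfected cis-regulated reporter constructs; chemicals incubated 24 h; gain or loss of signal fitted relative to DMSO.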

Test [20] in a line: ATG_DR4_LXR_CIS: Attagene CIS-FACTORIAL HepG2 Assay for human Liver X Receptor (LXR), DR4 submotif (AID 2282929). As to conditions: HepG2 Attagene DR4 cis-reporter, mRNA transcription; actives raise or lower the signal. The method in brief:
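The endpoint is DR4-element-driven reporter transcripts after 24 h chemical exposure of transfected HepG2 cells. These were measured via RT-PCR and capillary electrophoresis, and gain or loss of signal was fitted relative to DMSO controls.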

Inconclusive results are not listed. Calls of active or inactive are those of the source. Rule for the calls, unless noted: active = hit-call score of the fitted dose curve at least 0.9, where 1 is the maximum; inactive = score below 0.9.

Sequence of Aryl hydrocarbon receptor (Homo sapiens) (P35869 whole entry, looked up): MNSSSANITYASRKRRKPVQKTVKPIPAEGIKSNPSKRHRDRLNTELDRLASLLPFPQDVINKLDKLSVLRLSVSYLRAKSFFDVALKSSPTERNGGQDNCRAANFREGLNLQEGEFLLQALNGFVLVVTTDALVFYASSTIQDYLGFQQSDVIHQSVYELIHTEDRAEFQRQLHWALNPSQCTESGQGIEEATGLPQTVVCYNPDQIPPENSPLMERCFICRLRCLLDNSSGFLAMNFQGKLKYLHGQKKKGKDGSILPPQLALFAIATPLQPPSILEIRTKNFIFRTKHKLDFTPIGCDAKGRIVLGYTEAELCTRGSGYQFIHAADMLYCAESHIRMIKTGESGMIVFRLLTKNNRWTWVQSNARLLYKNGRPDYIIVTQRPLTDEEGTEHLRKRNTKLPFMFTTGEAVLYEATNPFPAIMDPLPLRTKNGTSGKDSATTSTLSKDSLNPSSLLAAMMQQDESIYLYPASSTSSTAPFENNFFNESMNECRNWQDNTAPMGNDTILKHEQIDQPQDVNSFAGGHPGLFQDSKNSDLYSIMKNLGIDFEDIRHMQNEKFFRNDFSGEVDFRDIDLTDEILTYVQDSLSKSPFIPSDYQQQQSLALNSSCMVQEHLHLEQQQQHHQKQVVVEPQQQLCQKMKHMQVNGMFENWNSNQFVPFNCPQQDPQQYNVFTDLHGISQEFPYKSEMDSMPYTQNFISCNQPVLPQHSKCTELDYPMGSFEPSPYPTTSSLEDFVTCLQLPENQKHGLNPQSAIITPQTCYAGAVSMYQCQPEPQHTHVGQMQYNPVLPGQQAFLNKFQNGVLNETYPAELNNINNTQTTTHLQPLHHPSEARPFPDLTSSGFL
Sequence of CCAAT/enhancer-binding protein beta (Homo sapiens) (P17676 whole entry, looked up): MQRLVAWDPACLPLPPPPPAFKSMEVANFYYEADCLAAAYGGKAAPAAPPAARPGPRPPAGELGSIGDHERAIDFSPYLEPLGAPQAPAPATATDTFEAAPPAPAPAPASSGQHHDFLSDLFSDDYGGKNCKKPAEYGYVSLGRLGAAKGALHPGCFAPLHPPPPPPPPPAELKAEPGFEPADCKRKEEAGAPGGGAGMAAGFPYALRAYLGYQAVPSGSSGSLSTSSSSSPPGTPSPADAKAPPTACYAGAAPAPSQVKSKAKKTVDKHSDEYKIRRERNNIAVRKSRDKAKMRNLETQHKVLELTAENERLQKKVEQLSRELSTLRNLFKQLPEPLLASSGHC
Sequence of Hepatocyte nuclear factor 3-beta (Homo sapiens) (Q9Y261 whole entry, looked up): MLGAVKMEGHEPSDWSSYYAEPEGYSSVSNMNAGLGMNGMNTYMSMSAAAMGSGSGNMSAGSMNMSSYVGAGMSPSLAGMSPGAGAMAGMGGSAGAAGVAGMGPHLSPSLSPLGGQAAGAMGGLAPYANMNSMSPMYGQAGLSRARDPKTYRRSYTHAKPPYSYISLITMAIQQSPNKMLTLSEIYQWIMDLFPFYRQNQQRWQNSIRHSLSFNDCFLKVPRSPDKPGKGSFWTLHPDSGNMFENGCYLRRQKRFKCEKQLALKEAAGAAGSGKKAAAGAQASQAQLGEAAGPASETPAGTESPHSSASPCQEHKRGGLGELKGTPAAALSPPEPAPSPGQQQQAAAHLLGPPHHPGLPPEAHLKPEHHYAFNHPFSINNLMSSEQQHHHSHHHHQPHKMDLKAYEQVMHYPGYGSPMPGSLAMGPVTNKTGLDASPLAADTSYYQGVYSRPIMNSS
Sequence of Retinoic acid receptor alpha (Homo sapiens) (P10276 whole entry, looked up): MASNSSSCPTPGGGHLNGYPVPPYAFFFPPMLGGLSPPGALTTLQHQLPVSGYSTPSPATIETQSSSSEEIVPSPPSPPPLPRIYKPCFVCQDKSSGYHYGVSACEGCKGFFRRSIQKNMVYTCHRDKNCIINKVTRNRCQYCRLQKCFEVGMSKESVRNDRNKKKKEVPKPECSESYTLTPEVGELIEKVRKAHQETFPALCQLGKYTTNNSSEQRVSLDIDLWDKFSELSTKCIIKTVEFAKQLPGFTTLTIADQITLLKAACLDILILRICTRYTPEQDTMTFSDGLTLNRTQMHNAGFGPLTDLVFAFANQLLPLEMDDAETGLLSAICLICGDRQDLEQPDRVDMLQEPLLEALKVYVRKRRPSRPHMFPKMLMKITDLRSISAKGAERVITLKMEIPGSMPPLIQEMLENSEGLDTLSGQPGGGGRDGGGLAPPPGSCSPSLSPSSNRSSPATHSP
Sequence of Transcription factor E2F1 (Homo sapiens) (Q01094 whole entry, looked up): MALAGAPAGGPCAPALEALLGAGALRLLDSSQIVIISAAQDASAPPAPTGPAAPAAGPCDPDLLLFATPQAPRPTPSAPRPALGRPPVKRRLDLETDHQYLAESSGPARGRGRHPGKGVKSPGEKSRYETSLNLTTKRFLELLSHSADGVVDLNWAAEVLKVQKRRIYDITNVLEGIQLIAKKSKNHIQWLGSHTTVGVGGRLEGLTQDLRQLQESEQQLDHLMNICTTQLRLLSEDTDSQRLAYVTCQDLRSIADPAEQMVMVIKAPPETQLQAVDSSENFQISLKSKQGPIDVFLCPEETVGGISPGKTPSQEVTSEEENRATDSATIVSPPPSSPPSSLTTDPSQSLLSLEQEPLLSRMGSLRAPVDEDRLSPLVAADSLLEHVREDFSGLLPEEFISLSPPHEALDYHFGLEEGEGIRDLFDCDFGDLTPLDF

Regarding `CO[Si](CCCOCC1CO1)(OC)OC` (stereo unspecified), the call in test [1], in test [2], in test [3], in [4], in test [5] and in test [6] was inactive. Also, the result in [7], in [8], in test [9], in test [10], in test [11] and in test [12] was inactive. Further, the compound was classed as inactive in test [13], in test [14], in test [15], in test [16], in test [17] and in test [18]. Besides, the outcome in test [19] was inactive.

For the compound `O=C(Cl)c1ccc(Cl)cc1Cl`, the compound was classed as inactive in [1], in test [2], in [3], in [4], in test [5] and in test [7]. Moreover, the outcome in [8], in test [9], in test [10], in test [11], in [12] and in [13] was inactive. Further, the result in test [14], in [15], in test [16], in [17] and in test [18] was inactive.

As to `C=C(C)C(=O)OCC(F)(F)C(F)(F)C(F)(F)C(F)F`, the compound was called inactive in test [1], in test [2], in test [3], in test [4], in test [5] and in test [6]. Also, the outcome in test [7], in test [8], in test [9], in [10], in test [11] and in test [13] was inactive. Also, the result in [14], in [15], in test [16], in test [17], in test [18] and in test [19] was inactive.

In the case of `Cc1ccc(O)cn1`, the compound was called inactive in [1], in test [2], in [3], in test [4], in test [5] and in test [6]. Besides, the call in [7], in test [8], in test [9], in test [10], in [11] and in [12] was inactive. Besides, the call in test [13], in test [14], in test [15], in test [16], in [17] and in [18] was inactive.

With `CC(C)CC=C(C=O)c1ccccc1`, the AC50 in test [1] was 24.1 µM (active); in [6] it was 100 µM (active); in test [15], 35.2 µM (active). The compound was classed as inactive in test [2], in test [3], in test [4], in test [7], in test [8] and in test [9]. Further, the call in [10], in test [11], in test [12], in test [13], in test [14] and in [16] was inactive. Further, the call in [17] and in test [18] was inactive.

For the compound `OCC(F)(F)C(F)(F)C(F)(F)CO`, the compound was called inactive in test [1], in [2], in test [3], in test [4], in test [7] and in test [8]. For the same compound, the outcome in [9], in test [10], in test [11], in [12], in test [13] and in [14] was inactive. Besides, the outcome in test [15], in [16], in test [17], in [18] and in test [19] was inactive.

With `OCC(O)CC(F)(F)C(F)(F)C(F)(F)C(F)(F)C(F)(F)C(F)(F)C(F)(F)C(F)(F)F` (stereo unspecified), the call in test [1], in test [2], in [3], in [4], in test [5] and in test [6] was inactive. Further, the outcome in test [7], in test [8], in test [9], in [10], in [11] and in test [12] was inactive. In addition, the compound was classed as inactive in [13], in [14], in [15], in [17] and in test [18]. For the same compound, the AC50 in [16] was 9.97 µM (active).

On to `N#CCCOCCC#N`, for which the call in test [2], in test [3], in [4], in [20], in test [5] and in [7] was inactive. Further, the result in [8], in test [9], in test [10], in [11], in [12] and in test [13] was inactive. Further, the compound was classed as inactive in test [14], in test [15], in test [16], in [17] and in test [18].

Source of the values: PubChem BioAssay (EPA / NIEHS).
